Consider 98 compounds from PubChem BioAssay AID729 (The Scripps Research Institute Molecular Screening Center, 2007).

The whole screen tested about 97,000 compounds, of which about 450 (0.46%) were called active. Rule as the data show it: active = activation above about 16%; inactive = the rest. The sample as a whole holds a higher share of actives than the screen did.

Sphingosine 1-phosphate receptor 2 (Homo sapiens), sequence (O95136 whole entry, looked up): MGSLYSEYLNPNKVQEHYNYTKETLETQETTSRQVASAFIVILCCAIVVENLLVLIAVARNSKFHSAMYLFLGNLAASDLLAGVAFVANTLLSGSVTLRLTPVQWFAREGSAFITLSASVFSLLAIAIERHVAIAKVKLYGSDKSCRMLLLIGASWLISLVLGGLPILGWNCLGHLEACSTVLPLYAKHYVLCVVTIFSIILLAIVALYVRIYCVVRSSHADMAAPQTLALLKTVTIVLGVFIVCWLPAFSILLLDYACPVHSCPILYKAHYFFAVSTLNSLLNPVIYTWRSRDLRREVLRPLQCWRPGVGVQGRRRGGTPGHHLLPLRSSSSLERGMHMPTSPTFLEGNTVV

The assay concerns the target Sphingosine 1-phosphate receptor 2 (Homo sapiens) (UniProt O95136). Put plainly: activation of human S1P2 receptor – cell-based, primary screen (AID 729).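 Also: 0% = vehicle low control and 100% = maximal reference agonist.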 The settings on record: S1P2-expressing cell line, agonist reporter read-out; at 4.5 µM; stronger effect = higher value.
With `COc1ccc(N2CCN(C(=O)CCc3nc(-c4ccc(C)cc4)no3)CC2)cc1`, the activation was -1.72% (inactive).
With `N/C(=N\OC(=O)CCC1CCCCC1)c1ccccn1`, the activation was -3.14% (inactive).
Consider `C=CCn1c(N)c(C(=O)OCC(C)C)c2nc3ccccc3nc21`, for which the activation is -4.83% (inactive).
The value for `O=c1oc2c(Cl)cc(Cl)cc2cc1-c1nnc(Nc2ccccc2F)s1` was -0.35% (inactive).
As to `C=C(C)Cn1c(N2CCCC2)nc2c1c(=O)[nH]c(=O)n2C`, the activation is 19.6% (active).
The value for `O=C(CO/N=C/c1ccccc1O)NNC(=O)c1ccccc1Cl` was -5.77% (inactive); that for `CC1(C)Cc2c(C#N)c(SCc3nc4ccccc4[nH]3)nc(N3CCOCC3)c2CO1` was 31% (active); that for `COc1ccc(Cc2nnc(SCC(=O)c3cccc([N+](=O)[O-])c3)n2C)cc1` was -3.41% (inactive).
Consider `CCc1ccc2c(c1)C1(NN=C(c3ccccc3)S1)C(=O)N2` (stereo not drawn), for which the activation is -1.92% (inactive).
Regarding `O=C(Cc1ncc(C(F)(F)F)cc1Cl)Nc1cccc(Br)c1`, the activation was -3.95% (inactive).
For `Cc1ccc(S(=O)(=O)Nc2nc(C)cc(-n3nc(C)cc3C)n2)cc1`, the activation was -3.06% (inactive).
As to `O=C(O)COc1ccc(-c2nccc(-c3cccs3)n2)cc1`, the activation was -4.12% (inactive).
Turning to `C=CCn1c2ccccc2c2nnc(SC(CC)C(=O)Nc3nc(C)c(C(=O)OCC)s3)nc21` (stereo not drawn), the activation is 21.9% (active).
`N#Cc1c(C(F)(F)F)cc(-c2ccccc2)nc1SCC(=O)N1CCOCC1`: the activation is -6.15% (inactive).
For the compound `CC(C)C(C)NC(=O)COc1ncnc2ccccc12` (stereo not drawn), the activation is -3.57% (inactive).
Then `COc1ccccc1N1CC(C(=O)Nc2ccc(S(=O)(=O)N3CCOCC3)cc2)CC1=O` (stereo not drawn), with -6.57% (inactive); and `O=C1Nc2ccc(Br)cc2/C1=N/N=C/C1=C(N2CCOCC2)C(=C\c2ccccc2)/CC1`, with -5.74% (inactive); and `CC(C)(C)c1ccc(OC2=CS(=O)(=O)c3ccccc32)cc1`, with -6.02% (inactive).
Turning to `CCc1nc(C)ccc1OCC(=O)N(CC)CC`, the activation was -0.52% (inactive).
The value for `O=C(Cn1cnc2ccccc2c1=O)NCC1COc2ccccc2O1` (stereo not drawn) was -3.16% (inactive).
The value for `O=C1CSC(c2cccc(F)c2)N1c1ccc(O)cc1` (stereo not drawn) was -7.24% (inactive); that for `CCOc1ccc(NC(=O)CN(C)CC(=O)Nc2cccc(Cl)c2C)cc1OCC` was -8.46% (inactive); that for `CNC(=O)c1csc(-c2ccccc2)n1` was -5.56% (inactive).
`N#C/C(=C/c1ccc(Cl)cc1)NC(=O)c1ccccc1`: the activation was -4.04% (inactive).
The value for `Cc1nnc(SCC(=O)Nc2ncc3c(n2)CC(C)(C)CC3=O)s1` was -4.47% (inactive); that for `COc1ccccc1/C=C/C1=NC(=C\N(C)C)/C(=O)O1` was 3.03% (inactive).
For the compound `CCn1c(=N)c(S(=O)(=O)c2ccc(F)cc2)cc2c(=O)n3ccccc3nc21`, the activation was 34.3% (active).
Take `Cc1cc(C)n(-c2nc(O)cc(=O)[nH]2)n1`: the activation was -4.33% (inactive).
For `COCCNC(=O)Cn1cc(C(=O)c2cccs2)c2ccccc21`, the activation was -4.41% (inactive).
Then `COC(=O)C1=CN(C)C=C(C(=O)OC)C1c1ccc(Cl)cc1Cl`, with 32.1% (active).
Then `CCN(CC)CCCNC(=O)CCc1ccccc1`, with -2.5% (inactive); and `CCOC(=O)c1cc(C#N)c(N2CCCCC2)nc1-c1ccccc1`, with -3.1% (inactive).
With `COc1ccc(N(CC(=O)N/N=C/c2cccs2)S(=O)(=O)c2ccc(OC)c(OC)c2)cc1`, the activation is -7.16% (inactive).
The value for `COc1ccc(NC(=O)COC(=O)Cn2c(C)nc3ccccc32)cc1OC` was -6.15% (inactive); that for `Nc1c(C(=O)NCc2ccccc2)sc2nc3c(cc12)C(=O)CCC3` was -2.41% (inactive).
`Cn1c(=O)n(C)c2cc(/C=N/NC(=O)c3cccc(Br)c3)ccc21`: the activation was -7.52% (inactive).
Then `CCn1cc(C(=O)NCC2COc3ccccc3O2)c2cc(OC)c(OC)cc2c1=O` (stereo not drawn), with 19.9% (active); and `Cc1nn(C)cc1C(=O)NNC(=S)Nc1ccc(Cl)cc1`, with -6.95% (inactive); and `Cc1cc(C)c(S(=O)(=O)NCC2CCC(C(=O)NCc3ccc4c(c3)OCO4)CC2)c(C)c1` (stereo not drawn), with -5.15% (inactive).
Regarding `O=C(Nc1ccc(Br)c2cccnc12)c1ccc(Cn2cc([N+](=O)[O-])cn2)o1`, the activation is -1.75% (inactive).
On to `O=C(O)c1cc2ccccc2c(=O)s1`, for which the activation was -6.32% (inactive).
Turning to `COc1ccc(-n2nnnc2SCC(=O)Nc2ccccc2)cc1`, the activation is -5.85% (inactive).
As to `CN1C(=O)C(CC(N)=O)N(NC(=O)c2ccc(Cl)cc2)C1=S` (stereo not drawn), the activation was -7.47% (inactive).
As to `COc1ccc(-c2nnc(SCc3cccnc3)o2)cc1`, the activation was -3.86% (inactive).
As to `CSc1nc(-c2ccco2)nn1C(=O)CCc1ccccc1`, the activation was -4.35% (inactive).
In the case of `Cc1nnc(SC(C)C(=O)Nc2ccc(S(=O)(=O)NC3CCCCC3)cc2)s1` (stereo not drawn), the activation was -4.5% (inactive).
`CSc1ccccc1-c1nnc(-c2ccc(Cl)cc2)o1`: the activation was -1.63% (inactive).
Take `O=C(NC1CCCCC1)c1cc([N+](=O)[O-])ccc1N1CCOCC1`: the activation was -3.96% (inactive).
With `Cc1ccc(C2C(C#N)C(C#N)N3CCCN23)cc1` (stereo not drawn), the activation is -4.89% (inactive).
For `O=C(NCc1ccco1)C1CCCN(S(=O)(=O)c2ccccc2)C1` (stereo not drawn), the activation is -2.97% (inactive).
As to `CC1(C)CC(=O)C(C=NCCC2=CCCCC2)=C(O)C1`, the activation was -6.14% (inactive).
Consider `O=C(NCc1ccc(Cl)cc1)c1cc(=O)nc2sc(-c3ccccc3)nn12`, for which the activation is -3.55% (inactive).
With `Cc1c(CCO)c(=O)[nH]n1C(=O)c1c(F)cccc1F`, the activation was -3.16% (inactive).
Consider `COc1ccc(CCNC(=O)CN(c2ccccc2)S(C)(=O)=O)cc1OC`, for which the activation was -5.51% (inactive).
In the case of `Cc1ccc(S(=O)(=O)N2CCN(S(=O)(=O)N3CCOCC3)CC2)cc1`, the activation was -6.81% (inactive).
The value for `O=C(Cc1ccc2c(c1)CCCC2)Nc1ccccc1Cl` was -3.38% (inactive).
As to `O=C(CCCCCn1c(=O)[nH]c2ccccc2c1=O)NCCc1c[nH]c2ccccc12`, the activation was -8.42% (inactive).
For `Cc1ccccc1-c1nnc(SCC(=O)NCc2ccc3c(c2)OCO3)n1C`, the activation is -6.95% (inactive).
Take `Cc1ccc(-n2ccc(=O)c(C(=O)O)n2)cc1`: the activation was -0.77% (inactive).
The value for `OCCNc1nc2ccccc2n1-c1ncnc2sc3c(c12)CCC3` was 17.8% (active); that for `O=C1CCCC(O)=C1C=NCCc1ccccc1` was 84.1% (active).
The value for `O=C(CN1CCN(S(=O)(=O)c2ccc3ccccc3c2)CC1)NC(=O)NC1CCCCC1` was -7.63% (inactive).
As to `C=CCO/N=C(\C)c1c(O)c(C)c(-c2ccccc2)n(-c2ccccc2)c1=O`, the activation was -3% (inactive).
On to `CCCc1nc2oc3c(OCC)ncnc3c2c2c1COC(C)(C)C2`, for which the activation is -0.19% (inactive).
The value for `Cc1ccc(-c2csc(SCC(=O)Nc3cc(C)on3)n2)cc1` was -3.51% (inactive); that for `Cc1c(NC(=O)c2cc(-c3ccc(Cl)s3)nc3ccccc23)c(=O)n(-c2ccccc2)n1C` was -14.2% (inactive); that for `CNc1nc(SC)nc(N(C#N)CC(=O)OC)n1` was -6.48% (inactive).
As for `OC(C#CCN1CCOCC1)(c1ccccc1)C1CCCCC1` (stereo not drawn), the activation is -4.7% (inactive).
Turning to `CSc1nc(N)c(C#N)c(-c2ccccc2Cl)c1C#N`, the activation was -7.07% (inactive).
Take `CCOC(=O)c1cnc(SCC(=O)Nc2ccccc2C(=O)OC)nc1N`: the activation was 1.96% (inactive).
For the compound `O=Cc1c(N2CCN(c3cccc(Cl)c3)CC2)nc2ccccn2c1=O`, the activation was -4.84% (inactive).
Consider `COc1ccc(C(=O)Nc2ccc(F)cc2F)cc1`, for which the activation is -5.08% (inactive).
Then `CCN(CC)c1nc(-c2ccccc2)cc(C(F)(F)F)c1C#N`, with 23.9% (active).
For the compound `COc1ccc(/C=N/Nc2nc3ccccc3o2)cc1OC`, the activation is 1.35% (inactive).
In the case of `Cc1noc(C)c1CSCC(=O)Nc1nc2ccc(Oc3ccccc3)cc2s1`, the activation is -9.84% (inactive).
On to `CCC(C)NC(=O)c1c(N)n(/N=C/c2cccs2)c2nc3ccccc3nc12` (stereo not drawn), for which the activation is 11.4% (inactive).
Turning to `COc1ccc(SCc2noc(C(=O)NCC3CCCO3)c2C(=O)O)cc1` (stereo not drawn), the activation is -7.32% (inactive).
On to `CNC(=O)CN1C(=O)c2ccccc2S1(=O)=O`, for which the activation is -1.63% (inactive).
The value for `COc1ccc2c(c1OC)C(=O)N(c1ncn[nH]1)C2` was 16.5% (active); that for `O=C(Oc1ccc([N+](=O)[O-])cc1)c1ccc2ccccc2n1` was -2.37% (inactive); that for `Cc1ccc(-n2cc3ccc([N+](=O)[O-])cc3n2)cc1` was -0.28% (inactive).
Take `Cc1ccc2oc(=O)c3cnn(CC(=O)N(Cc4ccco4)C4CCCCC4)c3c2c1`: the activation was -2.42% (inactive).
As for `Cc1cc(C)c2nc(NC(=O)c3ccc4c(c3)OCO4)sc2c1`, the activation was -8.01% (inactive).
The value for `Cc1sc2nc(SCC(N)=O)n(C)c(=O)c2c1C` was -6.32% (inactive); that for `COc1ccc(-c2cc(C(=O)n3cnc4ccccc43)c3ccccc3n2)cc1` was -1.61% (inactive).
Then `Cc1c(Nc2nc3ccccc3nc2NS(=O)(=O)c2cccs2)c(=O)n(-c2ccccc2)n1C`, with -4.46% (inactive).
The value for `CC1CN(S(=O)(=O)c2ccccc2)C(C)CN1S(=O)(=O)c1ccccc1` (stereo not drawn) was -2.5% (inactive); that for `O=C(COc1ccc2c(C(F)(F)F)cc(=O)oc2c1)Nc1ccc2c(c1)OCCO2` was -0.82% (inactive).
As to `O=C(Cc1ccccc1)N/N=C/c1ccc(Cl)cc1Cl`, the activation is 2.34% (inactive).
With `c1ccc2c(-c3nn4nnnc4c4ccccc34)cccc2c1`, the activation was -3.13% (inactive).
In the case of `N#Cc1ccc(-c2ccc(Cl)cc2)nc1Oc1ccc(F)cc1`, the activation was -3.88% (inactive).
In the case of `CCCCNC(=O)CCNC(=O)c1ccc(C(C)(C)C)cc1`, the activation was -3.72% (inactive).
`CCCCSc1[nH]c(=O)c(C(=O)OCC)cc1C#N`: the activation is -3.23% (inactive).
As for `CC(C)c1ccc(NC(=O)CCN2C(=O)c3ccc([N+](=O)[O-])cc3C2=O)cc1`, the activation was -2.71% (inactive).
The value for `C/C(=N\NS(=O)(=O)c1cccc([N+](=O)[O-])c1)c1cc2ccccc2o1` was -4.08% (inactive); that for `COC(=O)c1cc(OC)c(OC)cc1NC(=O)CSc1ccc(C)cc1` was -4.04% (inactive); that for `COc1ccc(/C=N/Nc2nc3ccccc3c(=O)[nH]2)cc1` was -4.61% (inactive).
With `CCCc1nc2sc3c(c2c(=O)n1NC(=O)CCCl)CCCC3`, the activation was -7.02% (inactive).
